# Measured values published in PubChem BioAssay (NCATS).
# Results filed as inconclusive are left out. A call without a number means that no potency is given here. Active and inactive are the calls of the source. Calls come from the whole dose curve; as a rule, active = well fitted cell-killing curve with a large enough effect; inconclusive = small, poorly fitted or top-dose-only effect; inactive = no such curve, though single readings can be large or run the other way.
# Assay: qHTS of pediatric cancer cell lines to identify multiple opportunities for drug repurposing: Confirmatory screen for U-2 OS cells (AID 1347122); note: nearly all actives have a fitted effect of over 65% in size
# Details: U-2 OS osteosarcoma cell viability; series mostly up to 45.9 µM
# Outline: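 Viability after 48 h compound treatment at 37C, 500-1,000 cells/well, read as ATP luminescence with CellTiter-Glo. Primary screens used 11-point (MIPE, 0.78 nM-46 µM) or 8-point (NPC, 0.59 nM-46 µM) final concentrations; follow-up screens used 11-point dilutions.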
# Potency is the fitted concentration of half-maximal effect.
row,SMILES,Potency
1,Cn1cnc2c(F)c(Nc3ccc(Br)cc3Cl)c(C(=O)NOCCO)cc21,16.5 µM (active)
2,NCCCC(N)(C(=O)O)C(F)F (stereo not given),inactive
3,CCCS(=O)(=O)Nc1ccc(F)c(C(=O)c2c[nH]c3ncc(-c4ccc(Cl)cc4)cc23)c1F,23.3 µM (active)
4,NC(=O)c1ccc(I)c([N+](=O)[O-])c1,inactive
5,Nc1nc2[nH]cc(CCc3ccc(C(=O)N[C@@H](CCC(=O)O)C(=O)O)cc3)c2c(=O)[nH]1,inactive
6,Nc1nc2c(ncn2COCCO)c(=O)[nH]1,inactive
7,CCOc1ccn(-c2ccc(F)cc2)c(=O)c1C(=O)Nc1ccc(Oc2ccnc(N)c2Cl)c(F)c1,inactive
8,O=NN(CCCl)C(=O)NCCCl,inactive
9,CC(C=CC1=C(C)CCCC1(C)C)=CC=CC(C)=CC(=O)O,inactive
10,CNCc1ccc(-c2[nH]c3cc(F)cc4c3c2CCNC4=O)cc1,inactive
